Results reported in PubChem BioAssay (NCATS).
Inconclusive results are not listed. Where a call stands in place of a potency, no number is given. Unmarked numbers belong to inactive results. Active and inactive are the calls of the source. The call rests on the fitted dose curve; in most records, active means well fitted inhibition curve with a large enough effect; inconclusive means small, poorly fitted or top-dose-only effect; inactive means no such curve, though single readings can be large or run the other way. Where a SMILES comes first, the peptide text is derived from it. [ ]: non-standard residue; d: D form. Hyp = O=C(O)[CH]1C[CH](O)CN1; Phe(ol) = N[CH](CO)Cc1ccccc1; Iva = CC[C](C)(N)C(=O)O; Aib = CC(C)(N)C(=O)O

What follows are compounds tested on Zika virus NS2B-NS3 protease (unlinked complex) (assay: Primary screen GU Rhodamine qHTS for Zika virus inhibitors: Unlinked NS2B-NS3 protease assay (AID 1347159; further: nearly all actives have a fitted effect of over 60% in size)). Conditions: Recombinant ZIKV NS2B-NS3 protease, Rhodamine110 substrate fluorescence; series mostly up to 107 µM.
Excerpt: Avindra Nath, Ph.D., National Institute of Neurological Disorders and Stroke (NINDS), Bethesda, MD
Radhakrishnan Padmanabhan, Ph.D., Georgetown University (GU), Washington D.C.
Zika Virus causes congenital defects, including microcephaly and is associated with Guillain-Barre syndrome, eningoencephalitis and myelitis in infected adult. […] Using a target-based approach, we hope to establish a screening paradigm to uncover novel, cell-active NS2B-NS3 protease (Zika Virus) specific inhibitors from NCATS' collection of small molecules using qHTS.
Four assay panel was created to identify potential Zika Virus inhibitors. Namely, (1) GU unlinked NS2B-NS3 AMC tagged protease qHTS, (2) GU unlinked NS2B-NS3 Rhodamine tagged protease qHTS, (3) NINDS linked NS2B-NS3 AMC tagged protease qHTS, (4) NINDS linked NS2B-NS3 Rhodamine tagged protease qHTS. Active compounds were re-acquired and re-screened to confirm inhibition. Inhibitors were further screened against various confirmatory and counterscreens in dose response format.
Early Translation Branch (ETB)
National Center for Advancing Translational Sciences (NCATS), Rockville, MD
National Institute of Health (NIH), Bethesda, Maryland
Padmanabhan lab provided the NS2B hydrophilic domain and NS3 protease domain in a noncovalent complex used for the unlinked assay. Control compound aprotinin is obtained from Thermo Scientific (#78432; Waltham, Massachusetts). Rhodamine110 substrate ([N-Cbz]-Nle-Lys-Arg-Arg-Rhod110-Arg-Arg-Lys-Nle-[N-Cbz]) was purchased from either Genscript or Bachem.
1536-well Protease (Rhodamine110 Substrate) Assay:
Briefly, 3 microL of enzyme (25 nM final concentration), in assay buffer (10 mM Tris-HCl pH 8.0 with 0.01% Tween 20) were dispensed into a 1,536-well solid-bottom black plate (Greiner Bio One, Monroe, NC). Twenty-three nL of compounds (final concentration range 7.28 nM to 114 microM) or control Aprotinin (final concentration range 3.47 nM to 114 microM) were transferred via Wako Pin-tool (Wako Automation, Richmond, VA). Samples were incubated (room temperature, protected from light) for 15 minutes followed by a 1 microL Rhodamine110 substrate addition (1.5 microM final concentration). Plates were then immediately read on a ViewLux High-throughput CCD imager (PerkinElmer, Waltham, MA) equipped with FITC fluorescence optics (480(20) nm excitation, 540(25) nm emission), then incubated (room temperature, protected from light) for 15 minutes (~15% conversion). The change in fluorescence intensity over the 15-minute reaction period was normalized against no-inhibitor and no-enzyme controls and the resulting percent inhibition data were fitted to a 4-parameter Hill equation. Aprotinin was used as intraplate control.
Potency means the concentration at half of the fitted maximal effect.

Compound	Potency	activity change, negative = inhibition
COC(=O)CC[C@@H](C)C1CCC2C3CCC4C[C@H](OC(C)=O)CCC4(C)C3C[C@H](O)C21C (stereo not given in full)	inactive	
C[C@@H](NC(=O)c1ccc(C#Cc2cccc(F)c2)cn1)C(C)(C)O	inactive	
CCn1nc(C2CCN(C(=O)CCO)CC2)nc1-c1cnc(N)c(-c2nnc(C(C)(C)C)o2)n1	inactive	
COCC(=O)NC/C=C/c1ccc2ncnc(Nc3ccc(Oc4ccc(C)nc4)c(C)c3)c2c1	inactive	
CCC/C=C\C=C/CCc1cc(O)c([C@@H]2O[C@H](CO)[C@@H](O)[C@H](O)[C@H]2O)c(O)c1C(=O)OC	inactive	
CN[C@@H]1[C@H](O[C@H]2[C@H](O[C@@H]3[C@@H](O)[C@H](O)[C@@H](N=C(N)N)[C@H](O)[C@H]3N=C(N)N)O[C@@H](C)[C@]2(O)CO)O[C@@H](CO)[C@H](O)[C@H]1O	inactive	
COc1c2c(c(C)c3c1C(=O)OC3)O[C@@]1(C)C[C@@H](OC(C)=O)[C@]34O[C@](OC)(CC[C@]3(C)[C@H]1C2)OC4(C)C	inactive	
CC(=O)O[C@@H]1C2=C(O)C(=O)[C@](C)(OC(C)=O)C(=O)C2=CO[C@@]12O[C@@H](C)CC[C@H]2OC(C)=O	inactive	
O=C(Nc1ccn(Cc2ccc(O)cc2C(F)(F)F)n1)c1c(F)cccc1F	inactive	
O=C(Nc1ccc(Cl)cc1)C1CCCN(C(=O)c2cccc(-c3ccco3)c2)C1 (stereo not given)	inactive	
Cn1ncc(Cl)c1-c1cc(C(=O)N[C@H](CN)Cc2ccc(F)c(F)c2)sc1Cl	inactive	
O=C(Nc1ccc2[nH]nc(-c3ccncc3)c2c1)[C@@H]1CCN(CC(=O)N2CCN(c3ccc(-c4ncccn4)cc3)CC2)C1	inactive	
N#Cc1ccc(O[C@@H]2c3ccccc3C[C@H]2N2CCC[C@@H](N)C2)c(Cl)c1	inactive	
O=C(c1ccccn1)N(Cc1cccs1)C1(C(=O)NC2CCCCC2)CCCCC1	inactive	
CN1CCN(C2=Nc3ccccc3Nc3ccc(OS(=O)(=O)C(F)(F)F)cc32)CC1	inactive	
Cc1ccnn1-c1ccc(C(=O)N2CCN(S(=O)(=O)c3ccc(Cl)c(C(F)(F)F)c3)CC2)cc1	inactive	
NC(=O)C1=CC2C3C=CC2C(OC3=O)O1 (stereo not given)	inactive	
CCC(C)(NC(=O)C(CCC(N)=O)NC(=O)C1CC(O)CN1C(=O)C(C)(C)NC(=O)C(C)(C)NC(=O)C(CC(C)C)NC(=O)CNC(=O)C(NC(=O)C(C)(C)NC(=O)C(C)(C)NC(=O)C(C)(C)NC(=O)C(Cc1ccccc1)NC(C)=O)C(C)C)C(=O)N1CC(O)CC1C(=O)NC(C)(C)C(=O)NC(CO)Cc1ccccc1 (stereo not given) (Ac-F[Aib][Aib][Aib]VGL[Aib][Aib][Hyp]Q[Iva][Hyp][Aib][Phe(ol)]; configuration not given here)		8.8% [at 19.1 µM]
Cc1cc(-c2nc3cc(F)ccc3s2)ccc1NC(=O)[C@@H](N)CCCCN	inactive	
COc1ccc(OC)c(-c2ccc(NC(=O)c3ccncc3F)cc2)c1	inactive	

Compound	Potency	activity change, negative = inhibition
Cc1sc2c(c1C)C(c1ccc(Cl)cc1)=N[C@@H](CC(=O)Nc1ccc(OCCOCCOCCOCCNc3cccc4c3C(=O)N(C3CCC(=O)NC3=O)C4=O)cc1)c1nnc(C)n1-2 (stereo not given in full)	inactive	
CC(C)NC(=O)N1CC[C@H](N=C2Nc3cc(F)ccc3N(CC(F)F)c3ccc(Cl)cc32)C1	inactive	
COc1cc2nc(C3CC3)nc(N3CCN(c4ccccc4OC)CC3)c2cc1OC	inactive	
COc1cc(C(C)C)c(Oc2cnc(N)nc2N)cc1I	inactive	
CCCCCCCCC(=O)N[C@H](CN1CCCC1)[C@H](O)c1ccc2c(c1)OCCO2	inactive	
COc1ccc(CCN(C)CCCOc2nsc(-c3ccccc3)n2)cc1OC	inactive	
CC(=O)c1ccc2c(c1)[C@H](NC(=O)c1ccc(F)c(Cl)c1)[C@H](O)C(C)(C)O2	inactive	
Cc1[nH]c2ccccc2c1CCNC(=O)c1cccs1	inactive	
Fc1ccc2c(CCNCc3cccc(OCC(F)(F)C(F)F)c3)c[nH]c2c1	inactive	
CO[C@@H]1CC(OC2CCC3(C)C(CCC45CCC(C6=CC(=O)OC6)C(C)(CCC43)C5=O)C2)O[C@H](C)[C@@H]1O[C@@H]1O[C@H](CO[C@@H]2O[C@H](CO)[C@@H](O)[C@H](O)[C@H]2O)[C@@H](O)[C@H](O)[C@H]1O (stereo not given in full)	inactive	
Cc1[nH]c2ccccc2c1CCNCc1ccc(/C=C/C(=O)NO)cc1	inactive	
CC(C)(C)c1ccc(C(=O)Nc2cc(Cl)c(Br)cc2C(=O)O)cc1	2510 nM (active)	
CC1(C)CCC(C)(C)c2cc(C#Cc3ccc(C(=O)O)cc3)ccc21	1580 nM (active)	
O=C(NC[C@H](O)CN1CCc2ccccc2C1)c1ccnc(NC2CCC2)c1	inactive	
Nc1nc(O)c(C2=C3C(=Nc4ccccc43)C(=O)NCC2)[nH]1	inactive	
Cn1cc(-c2cnn3c(N)c(Br)c(C4CCCNC4)nc23)cn1 (stereo not given)	inactive	
O=C(Nc1nc2ccc([N+](=O)[O-])cc2s1)C1CCCCC1	inactive	
CC(=O)NC(C)c1cnc(-c2cnc(Oc3ccc(OC(C)C)cc3)s2)s1 (stereo not given)	inactive	
N#Cc1ccc(N2N=C3c4ccc(C(=O)O)cc4CC[C@@H]3[C@@H]2C2CCCC2)cc1Cl	1410 nM (active)	
Cc1cc2c(N3CCCC3)nc(N3CCCC3)nc2n1C	inactive	
